Measured values taken from PubChem BioAssay (NCATS).
Results filed as inconclusive are left out. Entries that show only a call come without a potency. Active and inactive are the calls of the source. The call rests on the fitted dose curve; in most records, active means well fitted cell-killing curve with a large enough effect; inconclusive means small, poorly fitted or top-dose-only effect; inactive means no such curve, though single readings can be large or run the other way.

Assay: qHTS of pediatric cancer cell lines to identify multiple opportunities for drug repurposing: Primary screen for Rh30 cells (AID 1347107); further: nearly all actives have a fitted effect of over 75% in size
Settings: Rh30 rhabdomyosarcoma viability, CellTiter-Glo luminescence, 48 h; series mostly up to 46 µM
Text: Drug repurposing or repositioning has been offered as a strategy for drug development in oncology programs. This approach has special potential for childhood cancers and other rare or orphan diseases, where the expected return on new drug development has been a disincentive to pharmaceuticals.
In this project we exploit the poly-pharmacology of drugs to discover new indications via phenotypic screening of a panel of 19 well-characterized cell lines derived from solid tumors seen in children and adolescents. The goal is to identify approved drugs with previously unrecognized anticancer properties that has the potential to reveal new mechanisms and biological processes involved in carcinogenesis or drug resistance. We employed a titration-based paradigm (quantitative high-throughput screening or qHTS), where all compounds were tested at multiple concentrations for their effect on cell viability. Concentration-response curves (CRCs) were derived directly from the primary screen, and both potency and efficacy values were used to identify compounds with robust bioactivity profiles. We screened the NIH Chemical Genomics Center (NCGC) Pharmaceutical Collection (NPC) and Mechanism Interrogation Plate (MIPE) small molecule collections of approved and investigational compounds against these cell lines; and measured metabolically active cells after 48 hours of compound treatment as a proxy for cell viability.
Assay Submitter: Nathalia J. Martinez, National Center for Advancing Translational Sciences, National Institutes of Health, Rockville, MD, USA; email: natalia.martinez@nih.gov
[1] Shen, M et al. Quantitative high-throughput phenotypic screening of pediatric cancer cell lines identifies multiple opportunities for drug repurposing. Oncotarget 2017 Dec 19;9(4):4758-4772. PMID 29435139.
The cells were obtained from University of North Carolina (UNC), Pediatric Preclinical Testing Program (PPT), and Coriell Institute (CI).
qHTS cell viability assay:
Cells were assayed in growth media at a density of 500-1,000 cells/well. Five microliters of cells were dispensed into 1,536-well, white, solid-bottom, TC-treated plates (Greiner Bio One) using a multidrop dispenser and incubated at 37 degrees C, 5% CO2, under a humidified atmosphere for 5 hours. Twenty-three nanoliters of compounds and controls (neutral control DMSO or positive control bortezomib at final concentration of 2.3 µM) were subsequently transferred by Kalypsys pintool. For primary screens, the MIPE collection was tested at 11-point dilutions (final concentrations range from 0.78 nM to 46 µM) and the NPC collection at 8-point dilutions (final concentrations range from 0.59 nM to 46 µM). Compounds tested in follow-up screens were assayed at 11-point dilutions. Cells were incubated for 48 hours, followed by addition of 3 µL of CellTiter-Glo (Promega). After a 15 min incubation at room temperature, samples were analyzed for luminescence intensity using a ViewLux High-throughput CCD imager equipped with clear filters.
Potency means the concentration at half of the fitted maximal effect.

| Compound | Potency |
| --- | --- |
| COc1cc2c(Nc3ccc(NC(=O)c4ccccc4)cc3)ncnc2cc1OCCCN1CCOCC1 | inactive |
| Nc1nc(Nc2ccc(S(N)(=O)=O)cc2)nn1C(=O)c1c(F)cccc1F | inactive |
| Clc1cccc(-c2nnnn2Cc2cccnc2)c1Cl | inactive |
| CCCCOc1c(C(=O)c2c(F)cc(C)cc2F)cnc2n[nH]cc12 | inactive |
| CNC(=O)c1ccc(-c2cnc3ncc(Cc4ccc5ncccc5c4)n3n2)cc1F | inactive |
| COC(=O)C1=C(C)NC(C)=C(C(=O)OCCN2CCN(C(c3ccccc3)c3ccccc3)CC2)C1c1cccc([N+](=O)[O-])c1 (stereo not given) | inactive |
| COc1ccc(C(=O)CC2(O)C(=O)Nc3c(Cl)ccc(Cl)c32)cc1 (stereo not given) | inactive |
| CC(C)(C)OC(=O)Nc1ccc(-c2cc(C(=O)NCCCCCCC(=O)NO)no2)cc1 | 7.43 µM (active) |
| Fc1cc(-c2cccc3ncc(-c4cnn(C5CCNCC5)c4)nc23)cc(F)c1CN1CCOCC1 | 23.5 µM (active) |
| CC=C1NC(=O)[C@H]2CSSCCC=C[C@H](CC(=O)N[C@H](C(C)C)C(=O)N2)OC(=O)[C@H](C(C)C)NC1=O | 0.0296 µM (active) |
| Cc1cn(-c2cc(NC(=O)c3ccc(C)c(Nc4nccc(-c5cccnc5)n4)c3)cc(C(F)(F)F)c2)cn1 | inactive |
| COc1cc(C(C)C)c2c(c1)S(=O)(=O)N(COc1cc(=O)n3cccc(OCCN4CCCCC4)c3n1)C2=O | inactive |
| COCCn1c2c([n+](Cc3cnccn3)c1C)C(=O)c1ccccc1C2=O | 0.0148 µM (active) |
| Cn1c2cc(S(C)=O)sc2c2cnn(Cc3cccc(N)c3)c(=O)c21 (stereo not given) | inactive |
| COc1cccc(Nc2c(C(N)=O)cnc3c(C)cc(S(=O)(=O)c4cccc(C(=O)N(C)C)c4)cc23)c1 | inactive |
| COc1ccc(C=Cc2cc(OC)c(OC)c(OC)c2)cc1O | inactive |
| c1nc2nc(Nc3ccc(N4CCOCC4)cc3)nc(NC3CCCCC3)c2[nH]1 | 11.8 µM (active) |
| CN(C)Cc1c(C(=O)NCCOc2ccc(C(=O)NO)cc2)oc2ccccc12 | 4.69 µM (active) |
| CCn1nnc2c(N3CCOCC3)nc(-c3ccc(NC(=O)Nc4ccc(C(=O)N5CCN(C)CC5)cc4)cc3)nc21 | 7.43 µM (active) |
| Cc1nc2cnc3ccc(C#Cc4cccnc4)cc3c2n1-c1ccc(C(C)(C)C#N)cc1 | 0.469 µM (active) |

| Compound | Potency |
| --- | --- |
| CCC1=C[C@@H]2CN(C1)Cc1c([nH]c3ccccc13)[C@@](C(=O)OC)(c1cc3c(cc1OC)N(C)[C@@H]1[C@@](O)(C(=O)OC)[C@H](OC(C)=O)[C@]4(CC)C=CCN5CC[C@]31[C@@H]54)C2 | inactive |
| Cn1cncc1[C@@](N)(c1ccc(Cl)cc1)c1ccc2c(c1)c(-c1cccc(Cl)c1)cc(=O)n2C | 14.8 µM (active) |
| Cc1nc2ccc(CN(C)c3ccc(C(=O)N[C@@H](CCC(=O)O)C(=O)O)s3)cc2c(=O)[nH]1 | inactive |
| O=c1c2ccccc2nc2n1CCc1c-2[nH]c2ccccc12 | inactive |
| CNC(=O)c1nn(C)c2c1C(C)(C)Cc1cnc(Nc3ccc(N4CCN(C)CC4)cc3)nc1-2 | inactive |
| NC(=O)c1c(OCc2c(F)cc(Br)cc2F)nsc1NC(=O)NCCCCN1CCCC1 | 20.9 µM (active) |
| COc1cc2c(Oc3ccc(-c4cnc(Nc5ccc(F)cc5)n(C)c4=O)cc3F)ccnc2cc1OCCCN1CCOCC1 | 9.35 µM (active) |
| Nc1ncnc2c1c(-c1cnc3[nH]ccc3c1)nn2C1CCCC1 | 2.09 µM (active) |
| COc1ccc(-c2cc3c(C)nc(N)nc3n(C3CCC(OCCO)CC3)c2=O)cn1 (stereo not given) | 4.18 µM (active) |
| CN(C)CC=CC(=O)Nc1cc2c(Nc3ccc(F)c(Cl)c3)ncnc2cc1O[C@H]1CCOC1 | 14.8 µM (active) |
| Cc1cn2cc(C(=O)N(C)CCO)cc(N[C@@H]3CCOc4cccc(C)c43)c2n1 | inactive |
| CC=CC1=C(C(=O)O)N2C(=O)[C@H](NC(=O)[C@H](N)c3ccc(O)cc3)[C@@H]2SC1 | inactive |
| CC(C)c1cc(-c2n[nH]c(=O)n2-c2ccc3c(ccn3C)c2)c(O)cc1O | inactive |
| Clc1cccc(-n2nnnc2NCc2ccccc2Oc2ccccn2)c1Cl | inactive |
| CCN(CC)CCNC(=O)c1ccc2nc(-c3ccccc3)c(-c3ccc(CN4CCC(n5c(=O)[nH]c6ccccc65)CC4)cc3)nc2c1 | 18.7 µM (active) |
| CCOc1ccccc1OCCNC(C)Cc1ccc(OC)c(S(N)(=O)=O)c1 (stereo not given) | inactive |
| Nc1ccn([C@@H]2CS[C@H](CO)O2)c(=O)n1 | inactive |
| C=CC(=O)Nc1cc2c(Nc3ccc(F)c(Cl)c3)ncnc2cc1C#CC(C)(C)N1CCN(C)CC1 | 11.8 µM (active) |
| CC1(C)OC2=C(C(=O)c3ccccc3C2=O)[C@H](NCc2ccccc2)[C@H]1O | 5.9 µM (active) |
| CCn1cc(-c2ccnc3[nH]c(-c4cccc(CN(C)C)c4)cc23)c(-c2ccc(NC(=O)N(C)C)cc2)n1 | 14.8 µM (active) |
